Data as given in the supplement of paper PMC13380429.

Tested on: Vero E6 infected with SARS-CoV-2
Assay: inhibition of SARS-CoV-2 cytopathic effect; higher = more antiviral protection, active = above 15
Settings: 48 h

Measured: inhibition of SARS-CoV-2 cytopathic effect

C[C@@H]1CCO[C@H]2Cn3cc(C(=O)NCc4ccc(F)cc4F)c(=O)c(O)c3C(=O)N12 [dolutegravir]
inactive: 1 nM -0.6% | 8.33 nM 1.42% | 100 nM 4% | 833.33 nM 1.93% | 10000 nM 4.1%

CCNC1(C(N)=O)CCN(c2ncnc3c2nc(-c2ccccc2Cl)n3-c2ccc(Cl)cc2)CC1
inactive: 1 nM -2.1% | 8.33 nM 0.22% | 100 nM 1.6% | 833.33 nM 7.17% | 10000 nM -0.26%

O=C1[C@@H]2[C@H]3CC[C@H](C3)[C@@H]2C(=O)N1C[C@@H]1CCCC[C@H]1CN1CCN(c2nsc3ccccc23)CC1 [lurasidone]
inactive: 1 nM -0.28% | 8.33 nM 0.05% | 100 nM 1.73% | 833.33 nM 3.11% | 10000 nM -6.2%

Clc1ccccc1CN1CCc2sccc2C1 [ticlopidine]
inactive: 1 nM -1.31% | 8.33 nM -0.14% | 100 nM 0.36% | 833.33 nM 1.94% | 10000 nM -1.5%

CC(=O)c1c(O)cc(C)oc1=O [dehydroacetic-acid]
inactive: 1 nM 2.87% | 8.33 nM 3.44% | 100 nM 2.94% | 833.33 nM 2.97% | 10000 nM 3.07%

O=C(NOCC(O)CO)c1cc(Br)c(F)c(F)c1Nc1ccc(I)cc1F (stereo not given)
inactive: 1 nM -0.27% | 8.33 nM -0.08% | 100 nM -8.55% | 833.33 nM -10% | 10000 nM -12.5%

O=S(=O)(O)Oc1ccc(C(c2ccc(OS(=O)(=O)O)cc2)c2ccccn2)cc1 [sodium-picosulfate]
inactive: 1 nM -1.14% | 8.33 nM -0.13% | 100 nM 0.34% | 833.33 nM 5.9% | 10000 nM -5.74%

Cc1ccc(NCCCc2ccccc2)c(N)c1 [NFKB-activation-inhibitor-II]
inactive: 1 nM -0.97% | 8.33 nM -0.96% | 100 nM -1.32% | 833.33 nM -1.12% | 10000 nM 2.24%

CC[C@]1(O)C[C@H]2CN(CCc3c([nH]c4ccccc34)[C@@](C(=O)OC)(c3cc4c(cc3OC)N(C=O)[C@H]3[C@@](O)(C(=O)OC)[C@H](OC(C)=O)[C@]5(CC)C=CCN6CC[C@]43[C@@H]65)C2)C1 [Vincristine (sulfate)]
inactive: 1 nM -1.47% | 8.33 nM -1.12% | 100 nM 0.94% | 833.33 nM 0.14% | 10000 nM -0.29%

O=C(Oc1ccc(Br)cc1)N1CCN2CCC1CC2
inactive: 1 nM 1.3% | 8.33 nM 1.31% | 100 nM 4.76% | 833.33 nM 1.51% | 10000 nM 0.59%

O=c1c2ccccc2[se]n1-c1ccccc1 [Ebselen]
inactive: 1 nM 2.29% | 8.33 nM 0.73% | 100 nM 0.59% | 833.33 nM 1.45% | 10000 nM 1.28%

OC[C@H]1O[C@@H](Oc2cc(O)cc(/C=C/c3ccc(O)cc3)c2)[C@H](O)[C@@H](O)[C@@H]1O [polydatin]
inactive: 1 nM -1.01% | 8.33 nM -1.06% | 100 nM 1.77% | 833.33 nM 9.49% | 10000 nM 2.31%

Cc1cc(/C=C/C#N)cc(C)c1Nc1ccnc(Nc2ccc(C#N)cc2)n1 [rilpivirine]
inactive: 1 nM 0.35% | 8.33 nM -3.25% | 100 nM -2.82% | 833.33 nM -1.06% | 10000 nM -6.76%

C[Se]C[C@H](N)C(=O)O [Se-methylselenocysteine]
inactive: 1 nM 2.05% | 8.33 nM 1.18% | 100 nM 0.23% | 833.33 nM 0.93% | 10000 nM 1.8%

C[C@H]1CCc2c(cc(Br)c(F)c2Br)N1C=O
inactive: 1 nM -0.42% | 8.33 nM -1.13% | 100 nM -1.55% | 833.33 nM -0.53% | 10000 nM -1.25%

Cc1c2oc3c(C)ccc(C(=O)N[C@@H]4C(=O)N[C@H](C(C)C)C(=O)N5CCC[C@H]5C(=O)N(C)CC(=O)N(C)[C@@H](C(C)C)C(=O)O[C@@H]4C)c3nc-2c(C(=O)N[C@@H]2C(=O)N[C@H](C(C)C)C(=O)N3CCC[C@H]3C(=O)N(C)CC(=O)N(C)[C@@H](C(C)C)C(=O)O[C@@H]2C)c(N)c1=O [dactinomycin]
inactive: 1 nM -0.42% | 8.33 nM 3.96% | 100 nM -3.53% | 833.33 nM -8.77% | 10000 nM -14.8%

Cc1ccc(NC(=O)Nc2cc(C(F)(F)F)ccc2F)cc1Nc1ccc2c(c1)NC(=O)/C2=C\c1ccc[nH]1
inactive: 1 nM 5.12% | 8.33 nM 5.28% | 100 nM 5.34% | 833.33 nM 7.91% | 10000 nM 4.87%

Cc1cc(NC(=O)Nc2ccc(N(C)C)cc2)c2cc(F)cc(F)c2n1
inactive: 1 nM -0.11% | 8.33 nM 0.56% | 100 nM 1.66% | 833.33 nM 3.02% | 10000 nM 4.9%

Cc1cnc(-c2ccccc2C(C)C)nc1NCc1ccc(-n2ccnn2)cc1
inactive: 1 nM -3.33% | 8.33 nM -2.94% | 100 nM -0.44% | 833.33 nM 0.3% | 10000 nM 1.03%

CN1CCC(COc2cnc(-c3cccc(Cn4nc(-c5cccc(C#N)c5)ccc4=O)c3)nc2)CC1
inactive: 1 nM 1% | 8.33 nM 1.71% | 100 nM 1.4% | 833.33 nM 2.63% | 10000 nM 9.19%

CN1CC(=O)N=C1NC(=O)Nc1cccc(Cl)c1 [fenobam]
inactive: 1 nM 0.79% | 8.33 nM 2.12% | 100 nM 0.63% | 833.33 nM 1.08% | 10000 nM -0.64%

NC(=O)c1cnccn1 [pyrazinamide]
inactive: 1 nM -9.22% | 8.33 nM -8.44% | 100 nM -5.67% | 833.33 nM -9.11% | 10000 nM -9.96%

N=C(N)NN=C1C=CC(=NNC(N)=S)C=C1 [ambazone]
inactive: 1 nM 1.75% | 8.33 nM 1.52% | 100 nM 1.46% | 833.33 nM 1.18% | 10000 nM -0.05%

O=S(=O)(O)c1ccc(O)cc1 [4-phenolsulfonic-acid]
inactive: 1 nM -2.47% | 8.33 nM 0.25% | 100 nM 0.79% | 833.33 nM -2.18% | 10000 nM -0.48%

NC(=O)N1c2ccccc2CC(=O)c2ccccc21 [oxcarbazepine]
inactive: 1 nM 0.74% | 8.33 nM 3.71% | 100 nM 4.19% | 833.33 nM -0.85% | 10000 nM 4.57%

CC(=O)[C@H]1CC[C@H]2[C@@H]3C[C@H](C)C4=CC(=O)CC[C@]4(C)[C@H]3[C@@H](O)C[C@]12C [medrysone]
inactive: 1 nM -0.04% | 8.33 nM 1.55% | 100 nM -1.22% | 833.33 nM 0.73% | 10000 nM 3.22%

O=c1[nH]cnc2c([C@@H]3N[C@H](CO)[C@@H](O)[C@H]3O)c[nH]c12 [forodesine]
inactive: 1 nM -0.75% | 8.33 nM 0.06% | 100 nM -1.79% | 833.33 nM -1.77% | 10000 nM -2.56%

CC(=O)O[C@@H]1C[C@H]2C(C)(C)C(=O)C=C[C@]2(C)[C@H]2CC[C@@]3(C)[C@H](c4ccoc4)OC(=O)[C@H]4O[C@]43[C@@]21C [gedunin]
active: 10000 nM 19%
inactive: 1 nM -1.35% | 8.33 nM -1.68% | 100 nM -1.07% | 833.33 nM 6.09%

CC(C)NC(=O)c1ccc(C#Cc2ccncc2)cn1
inactive: 1 nM -1% | 8.33 nM 1.41% | 100 nM 2.79% | 833.33 nM 1.58% | 10000 nM 13.2%

C1=N/C2=N/c3ccc(OCCN4CCCC4)c(c3)COC/C=C/COCc3cccc(c3)C(=C1)N2 [pacritinib]
inactive: 1 nM -0.44% | 8.33 nM 0.71% | 100 nM 0.95% | 833.33 nM 0.27% | 10000 nM -15%

C[N+]1(C)[C@@H]2CC[C@H]1C[C@@H](OC(=O)C(CO)c1ccccc1)C2 (stereo not given in full) [methylatropine-nitrate]
inactive: 1 nM 1.74% | 8.33 nM 2.06% | 100 nM 2.14% | 833.33 nM 4.12% | 10000 nM 3.88%

CSc1ccc(C(=O)c2[nH]c(=O)[nH]c2C)cc1 [enoximone]
inactive: 1 nM -4.27% | 8.33 nM -5.05% | 100 nM -6.45% | 833.33 nM -4.44% | 10000 nM -2.39%

CC[C@H](CC[C@@H](C)[C@H]1CC[C@H]2[C@@H]3CC=C4C[C@@H](O[C@@H]5O[C@H](CO)[C@@H](O)[C@H](O)[C@H]5O)CC[C@]4(C)[C@H]3CC[C@]12C)C(C)C [daucosterol]
inactive: 1 nM 0.22% | 8.33 nM -0.23% | 100 nM 0.27% | 833.33 nM 0.28% | 10000 nM -1.86%

COc1ccc(-c2sc(NC(=O)C(C)(C)C)nc2C)cc1S(=O)(=O)Nc1ccc(O)cc1 [PI4KIII-beta-inhibitor-1]
inactive: 1 nM -2.8% | 8.33 nM -1.82% | 100 nM 0.52% | 833.33 nM 0.18% | 10000 nM 5.19%

CC(C)(C=O)Cc1cc(C(C)(C)C)c(O)c(C(C)(C)C)c1
inactive: 1 nM 3.54% | 8.33 nM 2.95% | 100 nM 2.75% | 833.33 nM 2.01% | 10000 nM 1.01%

COc1ccc(CCN(C)CCCC(C#N)(c2cc(OC)c(OC)c(OC)c2)C(C)C)cc1OC (stereo not given) [gallopamil]
inactive: 1 nM -0.29% | 8.33 nM 0.76% | 100 nM -0.41% | 833.33 nM 0.33% | 10000 nM -2.43%

Cc1cc(/C=C/c2ccc3cc(N(C)C)ccc3[n+]2C)c(C)n1-c1ccccc1 [pyrvinium-pamoate]
inactive: 1 nM -1.06% | 8.33 nM -0.84% | 100 nM -3.02% | 833.33 nM -2.46% | 10000 nM -13.7%
